# Source: PubChem BioAssay (EPA / NIEHS)
# The source made the active and inactive calls. Rule for the calls: active = hit-call score of the fitted dose curve at least 0.9, where 1 is the maximum; inactive = score below 0.9.
# Assays:
# [1] = read-out: serum amyloid A (SAA), SAA1 (gene 6288); assay: BSK_CASM3C_SAA: BioMAP Diversity Plus: CASM3C Assay for serum amyloid A (SAA) Biomarker Activity (AID 2283049); settings: primary human coronary artery smooth muscle cells; actives raise or lower the signal
# [2] = BSK_CASM3C_SRB: Viability Assessment in the BioMAP Diversity Plus: CASM3C Assay (AID 2283050); settings: primary human coronary artery smooth muscle cells;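 note: cells exposed to compound for 24 h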
# [3] = read-out: Thrombomodulin, THBD (gene 7056); assay: BSK_CASM3C_Thrombomodulin: BioMAP Diversity Plus: CASM3C Assay for Thrombomodulin Biomarker Activity (AID 2283051); settings: primary human coronary artery smooth muscle cells; actives raise or lower the signal;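 note: thrombomodulin protein level measured by ELISA 24 h after dosing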
# [4] = read-out: Tissue Factor, F3 (gene 2152); assay: BSK_CASM3C_TissueFactor: BioMAP Diversity Plus: CASM3C Assay for Tissue Factor Biomarker Activity (AID 2283052); settings: primary human coronary artery smooth muscle cells; actives raise or lower the signal;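 note: cell surface tissue factor protein level read by ELISA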
# [5] = read-out: Interferon-gamma inducible Protein 10 (IP10), CXCL10 (gene 3627); assay: BSK_hDFCGF_IP10: BioMAP Diversity Plus: hDFCGF Assay for Interferon-gamma inducible Protein 10 (IP10) Biomarker Activity (AID 2283053); settings: primary human foreskin fibroblasts; actives raise or lower the signal
# Method in brief: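 Chemical-treated human skin fibroblasts (primary) were sampled at 24 h for IP-10 by ELISA. Both increases and decreases relative to DMSO were scored.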
# [6] = read-out: Urokinase-type plasminogen activator receptor (uPAR), PLAUR (gene 5329); assay: BSK_CASM3C_uPAR: BioMAP Diversity Plus: CASM3C Assay for Urokinase-type plasminogen activator receptor (uPAR) Biomarker Activity (AID 2283054); settings: primary human coronary artery smooth muscle cells; actives raise or lower the signal;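 note: cell-surface uPAR protein level quantified by ELISA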
# [7] = read-out: Vascular cell adhesion molecule 1 (VCAM1), VCAM1 (gene 7412); assay: BSK_CASM3C_VCAM1: BioMAP Diversity Plus: CASM3C Assay for Vascular cell adhesion molecule 1 (VCAM1) Biomarker Activity (AID 2283055); settings: primary human coronary artery smooth muscle cells; actives raise or lower the signal;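 note: VCAM-1 protein level quantified by ELISA on the cells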
# [8] = read-out: Collagen III, COL3A1 (gene 1281); assay: BSK_hDFCGF_CollagenIII: BioMAP Diversity Plus: hDFCGF Assay for Collagen III Biomarker Activity (AID 2283056); settings: primary human foreskin fibroblasts; actives raise or lower the signal
# Method in brief: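 ELISA read-out of collagen III from human skin fibroblast cultures sampled 24 h post-dosing. Values were derived by bidirectional fitting relative to the DMSO vehicle control.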
# [9] = read-out: Epidermal growth factor receptor (EGFR), EGFR (gene 1956); assay: BSK_hDFCGF_EGFR: BioMAP Diversity Plus: hDFCGF Assay for Epidermal growth factor receptor (EGFR) Biomarker Activity (AID 2283057); settings: primary human foreskin fibroblasts; actives raise or lower the signal
# Method in brief: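 Cell-based multiplexed assay in primary human foreskin fibroblasts. EGFR is read by ELISA 24 h after treatment and compared with DMSO controls.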
# [10] = read-out: Interleukin-8 (IL8), CXCL8 (gene 3576); assay: BSK_hDFCGF_IL8: BioMAP Diversity Plus: hDFCGF Assay for Interleukin-8 (IL8) Biomarker Activity (AID 2283058); settings: primary human foreskin fibroblasts; actives raise or lower the signal
# Method in brief: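 Cells used are human skin primary fibroblasts. Chemical is added, cultures run 24 h, then IL-8 is quantified by ELISA, and gain or loss versus DMSO control is fitted in both directions.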
# [11] = BSK_hDFCGF_Proliferation: Cell Proliferation Assessment in the BioMAP Diversity Plus: hDFCGF Assay (AID 2283059); settings: primary human foreskin fibroblasts;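 note: curves fitted for both rise and fall of signal versus DMSO baseline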
# Method in brief: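 Total protein read at 560 nm after 0.1% SRB staining of TCA-fixed human skin fibroblasts, […]. Activity is fitted in both directions relative to DMSO as baseline.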
# [12] = read-out: Macrophage colony-stimulating factor (MCSF), CSF1 (gene 1435); assay: BSK_hDFCGF_MCSF: BioMAP Diversity Plus: hDFCGF Assay for Macrophage colony-stimulating factor (MCSF) Biomarker Activity (AID 2283060); settings: primary human foreskin fibroblasts; actives raise or lower the signal
# Method in brief: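 Primary human foreskin fibroblasts dosed with chemical; 24 h later, M-CSF quantified by ELISA; curves fitted in both directions vs DMSO negative control.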
# [13] = BSK_hDFCGF_SRB: Viability Assessment in the BioMAP Diversity Plus: hDFCGF Assay (AID 2283061); settings: primary human foreskin fibroblasts;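 note: cells exposed to compound for 24 h before the read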
# Method in brief: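 Readout is SRB absorbance at 560 nm, reflecting total protein in parallel cultures of human foreskin fibroblasts harvested 24 h after chemical dosing. Activity was fitted bidirectionally relative to DMSO.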
# [14] = read-out: TIMP metallopeptidase inhibitor 1 (TIMP1), TIMP1 (gene 7076); assay: BSK_hDFCGF_TIMP1: BioMAP Diversity Plus: hDFCGF Assay for TIMP metallopeptidase inhibitor 1 (TIMP1) Biomarker Activity (AID 2283062); settings: primary human foreskin fibroblasts; actives raise or lower the signal
# Method in brief: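 Human skin fibroblasts (primary), hDFCGF system; compound exposure 24 h; TIMP-1 by ELISA; bidirectional fit vs DMSO negative control; overt cytotoxicity by SRB in parallel wells.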
# [15] = read-out: Monokine induced gamma interferon (MIG), CXCL9 (gene 4283); assay: BSK_hDFCGF_MIG: BioMAP Diversity Plus: hDFCGF Assay for Monokine induced gamma interferon (MIG) Biomarker Activity (AID 2283063); settings: primary human foreskin fibroblasts; actives raise or lower the signal
# Method in brief: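 Chemicals were added to primary human foreskin fibroblast cultures, which were sampled 24 h later. MIG levels were then quantified by ELISA and responses fitted in both directions relative to DMSO.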
# [16] = read-out: Matrix Metallopeptidase 1 (MMP1), MMP1 (gene 4312); assay: BSK_hDFCGF_MMP1: BioMAP Diversity Plus: hDFCGF Assay for Matrix Metallopeptidase 1 (MMP1) Biomarker Activity (AID 2283064); settings: primary human foreskin fibroblasts; actives raise or lower the signal
# Method in brief: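 MMP1 levels quantified by ELISA 24 h after dosing human dermal fibroblast cultures, with parallel SRB total-protein staining for overt cytotoxicity. Data fitted in both directions against DMSO baseline.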
# [17] = read-out: Vascular cell adhesion molecule 1 (VCAM1), VCAM1 (gene 7412); assay: BSK_hDFCGF_VCAM1: BioMAP Diversity Plus: hDFCGF Assay for Vascular cell adhesion molecule 1 (VCAM1) Biomarker Activity (AID 2283065); settings: primary human foreskin fibroblasts; actives raise or lower the signal;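 for AC50: VCAM-1 protein level quantified by ELISA after 24 h chemical exposure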
# Method in brief: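 Human foreskin fibroblast primary cells, chemical exposure 24 h; VCAM-1 by ELISA; bidirectional fit, DMSO = negative control/baseline.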
# [18] = read-out: Plasminogen activator inhibitor-1 (PAI1), SERPINE1 (gene 5054); assay: BSK_hDFCGF_PAI1: BioMAP Diversity Plus: hDFCGF Assay for Plasminogen activator inhibitor-1 (PAI1) Biomarker Activity (AID 2283066); settings: primary human foreskin fibroblasts; actives raise or lower the signal
# Method in brief: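 Human skin fibroblast cultures receive chemical for 24 h before PAI-1 is measured by ELISA; signal changes are fitted bidirectionally against DMSO-treated wells.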
# [19] = read-out: Intercellular Adhesion Molecule 1 (ICAM1), ICAM1 (gene 3383); assay: BSK_KF3CT_ICAM1: BioMAP Diversity Plus: KF3CT Assay for Intercellular Adhesion Molecule 1 (ICAM1) Biomarker Activity (AID 2283067); settings: primary human keratinocytes with fibroblasts; actives raise or lower the signal
# Method in brief: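 ICAM-1 levels are measured by ELISA 24 h after dosing a primary human co-culture of keratinocytes and foreskin fibroblasts. Activity in either direction is fitted relative to DMSO vehicle.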
# [20] = read-out: Interferon-gamma inducible Protein 10 (IP10), CXCL10 (gene 3627); assay: BSK_KF3CT_IP10: BioMAP Diversity Plus: KF3CT Assay for Interferon-gamma inducible Protein 10 (IP10) Biomarker Activity (AID 2283068); settings: primary human keratinocytes with fibroblasts; actives raise or lower the signal
# Method in brief: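 Human keratinocyte plus foreskin fibroblast primary co-culture exposed to test chemical for 24 h; IP-10 measured by ELISA. Concentration-response fitted bidirectionally against DMSO control as baseline.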
smiles,measurement,setting,value
CC(C)(C)CC(C)(C)c1ccc(O)cc1,AC50,[1],10.7 µM (active)
same,AC50,[2],13.7 µM (active)
same,AC50,[3],33.8 µM (active)
same,AC50,[4],10 µM (active)
same,AC50,[5],9 µM (active)
same,AC50,[6],14.8 µM (active)
same,AC50,[7],12 µM (active)
same,AC50,[8],8.27 µM (active)
same,AC50,[9],20 µM (active)
same,AC50,[10],10.6 µM (active)
same,AC50,[11],8.07 µM (active)
same,AC50,[12],7.74 µM (active)
same,AC50,[13],9.59 µM (active)
same,AC50,[14],8.77 µM (active)
same,AC50,[15],9.02 µM (active)
same,AC50,[16],6.98 µM (active)
same,AC50,[17],10.8 µM (active)
same,AC50,[18],8.03 µM (active)
same,AC50,[19],11.3 µM (active)
same,AC50,[20],10.1 µM (active)
Cn1sc(Cl)cc1=O,outcome,[1],inactive
same,outcome,[2],inactive
same,outcome,[3],inactive
same,outcome,[4],inactive
same,AC50,[5],28.2 µM (active)
same,outcome,[6],inactive
same,AC50,[7],20 µM (active)
same,AC50,[8],33.6 µM (active)
same,AC50,[9],33.6 µM (active)
same,AC50,[10],37.9 µM (active)
same,AC50,[11],1.77 µM (active)
same,AC50,[12],25.6 µM (active)
same,AC50,[13],30.5 µM (active)
same,AC50,[14],29.8 µM (active)
same,AC50,[15],27.9 µM (active)
same,AC50,[16],32.8 µM (active)
same,AC50,[17],23.4 µM (active)
same,AC50,[18],35.2 µM (active)
same,AC50,[19],20 µM (active)
same,outcome,[20],inactive
Oc1ccc(-c2ccccc2)cc1,outcome,[1],inactive
same,AC50,[2],3.97 µM (active)
same,outcome,[3],inactive
same,AC50,[4],20 µM (active)
same,outcome,[5],inactive
same,outcome,[6],inactive
same,outcome,[7],inactive
same,outcome,[8],inactive
same,outcome,[9],inactive
same,outcome,[10],inactive
same,outcome,[11],inactive
same,outcome,[12],inactive
same,outcome,[13],inactive
same,outcome,[14],inactive
same,outcome,[15],inactive
same,outcome,[16],inactive
same,outcome,[17],inactive
same,outcome,[18],inactive
same,outcome,[19],inactive
same,outcome,[20],inactive
CCSC(C)CC1CC(=O)C(C(CC)=NOC/C=C/Cl)=C(O)C1 (stereo not given),outcome,[1],inactive
same,outcome,[2],inactive
same,outcome,[3],inactive
same,outcome,[4],inactive
same,outcome,[5],inactive
same,outcome,[6],inactive
same,outcome,[7],inactive
same,outcome,[8],inactive
same,outcome,[9],inactive
same,outcome,[10],inactive
same,outcome,[11],inactive
same,outcome,[12],inactive
same,outcome,[13],inactive
same,outcome,[14],inactive
same,outcome,[15],inactive
same,outcome,[16],inactive
same,outcome,[17],inactive
same,outcome,[18],inactive
same,outcome,[19],inactive
same,outcome,[20],inactive
CC(C)(OO)c1ccccc1,outcome,[1],inactive
same,outcome,[2],inactive
same,outcome,[3],inactive
same,outcome,[4],inactive
same,AC50,[5],32.7 µM (active)
same,outcome,[6],inactive
same,outcome,[7],inactive
same,AC50,[8],20 µM (active)
same,AC50,[9],35.8 µM (active)
same,AC50,[10],38.1 µM (active)
same,AC50,[11],6.71 µM (active)
same,AC50,[12],28.9 µM (active)
same,AC50,[13],34.8 µM (active)
same,AC50,[14],34.7 µM (active)
same,AC50,[15],34.4 µM (active)
same,AC50,[16],37.1 µM (active)
same,AC50,[17],28.6 µM (active)
same,AC50,[18],30.4 µM (active)
same,outcome,[19],inactive
same,outcome,[20],inactive
